Laboratory results taken from the supplement of paper PMC13380429.

Tested on: Vero E6 infected with SARS-CoV-2
Assay: morphology score (similarity to uninfected cells); higher = more like uninfected cells
Settings: 24 h

**Q.** With `COC1CCN(C(=O)c2cc(Cc3n[nH]c(=O)c4ccccc34)ccc2F)CC1` (10 µM) as the molecule, how does the morphology score read?
**A.** 0.118

**Q.** How did the morphology score turn out when `CC12CC3CC(C)(C1)CC(N)(C3)C2` [memantine] (10 µM) was run?
**A.** 0.0122

**Q.** How did the morphology score turn out when `Fc1ccc(-n2cc(CCCCN3CCC4(CC3)OCc3ccccc34)c3ccccc32)cc1` [siramesine] (0.833333 µM) was run?
**A.** 0.0919

**Q.** With `CN=c1nc(-c2ccccc2)n(-c2ccccc2)s1` (10 µM) as the molecule, how does the morphology score read?
**A.** -0.0414

**Q.** With `CC(C)c1nc(N(C)S(C)(=O)=O)nc(-c2ccc(F)cc2)c1/C=C/[C@@H](O)C[C@@H](O)CC(=O)O` [rosuvastatin] (0.833333 µM) as the molecule, how does the morphology score read?
**A.** 0.322

**Q.** `CCc1ccc(/C=C/C(=O)Nc2ccc(C(C)=O)cc2)o1` [heclin] (10 µM) was tested. Which morphology score did it give?
**A.** 0.263

**Q.** For `CC(=O)N[C@@H](Cc1ccc(O)cc1)C(=O)O` [N-acetyl-tyrosine] (10 µM), which morphology score is on record?
**A.** -0.058

**Q.** Which morphology score does the source give for `O=C(CCCCCCC(=O)Nc1ccccc1)NO` [vorinostat] (0.833333 µM) here?
**A.** 0.00344

**Q.** For `O=c1[nH]c2cc(C(F)(F)F)c(N3CCOCC3)cc2n(CP(=O)(O)O)c1=O` (10 µM), which morphology score is on record?
**A.** 0.119

**Q.** For `CCOc1ccccc1C(=O)O` [2-ethoxybenzoic-acid] (10 µM), which morphology score is on record?
**A.** 0.0437

**Q.** With `CO[C@H]1CC=C2CCN3CCC4=C(CC(=O)OC4)[C@]23C1` (10 µM) as the molecule, how does the morphology score read?
**A.** 0.059

**Q.** `Oc1ncnc2[nH]ncc12` [allopurinol] (10 µM) was tested. Which morphology score did it give?
**A.** -0.0914

**Q.** How did the morphology score turn out when `Nc1ccccc1NC(=O)c1ccc(CNc2nccc(-c3cccnc3)n2)cc1` [mocetinostat] (0.833333 µM) was run?
**A.** -0.00842

**Q.** `CCOc1cc(N)c(Cl)cc1C(=O)NCC1CN(Cc2ccc(F)cc2)CCO1` (centres undefined) [mosapride] (10 µM) was tested. Which morphology score did it give?
**A.** 0.33

**Q.** With `CN1C(C(=O)Nc2ccccn2)=C(O)c2sccc2S1(=O)=O` [tenoxicam] (10 µM) as the molecule, how does the morphology score read?
**A.** -0.0614

**Q.** For `CCCCCCCCCCCCCCCCCCN(CCCCCCCCCCCCCCCCCC)CCCN(CCO)CCO` [avridine] (10 µM), which morphology score is on record?
**A.** 0.0689

**Q.** `Cc1cc2c(N3CCCC3)nc(N3CCCC3)nc2n1C` (10 µM) was tested. Which morphology score did it give?
**A.** 0.452

**Q.** How did the morphology score turn out when `CCCOC(=O)c1ccccc1` [propyl-benzoate] (10 µM) was run?
**A.** 0.105

**Q.** With `Oc1cc2c(cc1O)C(c1ccccc1)CNCC2` (centres undefined) (10 µM) as the molecule, how does the morphology score read?
**A.** -0.34

**Q.** With `CCCCCCCCCCCCC[N+](C)(C)Cc1ccccc1` [benzalkonium] (10 µM) as the molecule, how does the morphology score read?
**A.** 0.0369

**Q.** Which morphology score does the source give for `CC[C@@H](CO)NCCN[C@@H](CC)CO` [ethambutol] (10 µM) here?
**A.** -0.117

**Q.** Which morphology score does the source give for `CCC(=O)NC[C@@H]1C[C@H]1c1cccc2c1CCO2` [tasimelteon] (10 µM) here?
**A.** 0.169

**Q.** For `C[C@@H]1NC(C)(C)CO[C@@]1(O)c1cccc(Cl)c1` [radafaxine] (10 µM), which morphology score is on record?
**A.** -0.0433

**Q.** For `COc1ccc2nc3cc(Cl)ccc3c(Nc3cc(CN4CCCC4)c(O)c(CN4CCCC4)c3)c2n1` [pyronaridine] (0.833333 µM), which morphology score is on record?
**A.** 0.282

**Q.** Which morphology score does the source give for `Cc1cccc(C)c1NC(=O)CC12CCCN1CCC2` [pilsicainide] (10 µM) here?
**A.** -0.223

**Q.** Which morphology score does the source give for `CC1C=CC=CCCC=CC=CC=CC=CC(OC2OC(C)C(O)C(N)C2O)CC2OC(O)(CC(O)C(O)CCC(O)CC(O)CC(O)CC(=O)OC(C)C(C)C1O)CC(O)C2C(=O)O` (centres undefined) [nystatin] (10 µM) here?
**A.** -0.0648

**Q.** `N=C1CCCN1Cc1[nH]c(=O)[nH]c(=O)c1Cl` [tipiracil] (10 µM) was tested. Which morphology score did it give?
**A.** -0.0802

**Q.** `Cc1c(NC(=O)N2CCOCC2)ccc2c1c1ccccc1n2C(C)C` (10 µM) was tested. Which morphology score did it give?
**A.** 0.121

**Q.** Which morphology score does the source give for `c1ccc(-c2nn3c(c2-c2ccnc4cc(OCCN5CCOCC5)ccc24)CCC3)nc1` (10 µM) here?
**A.** 0.686
